# Data: ChEMBL document CHEMBL4513216, “Probing the Open Global Health Chemical Diversity Library for Multistage-Active Starting Points for Next-Generation Antimalarials” (ACS Infect Dis, 2020)
# The whole screen tested about 69,000 compounds, of which about 8,600 (12%) showed an effect of 50% or more. What follows is part of a selection rich in strong results, with near analogues and random picks from the rest.
# Tested on: Plasmodium berghei
# Test: Screen against P. berghei liver stage (PbLuc), transformed with Luciferase, at 10uM
# Format: functional, HepG2
# Conditions: tested at 10 uM
row,Structure (SMILES),INHIBITION
1,O=C(NCC1CCN(Cc2cc3ccccc3[nH]2)C1)C1CCCCC1 (stereo not drawn),54.1%
2,CN1CCCC[C@@H]2[C@H]1[C@@H](c1ccccc1)CCN2C(=O)c1cccnc1,47.2%
3,Cc1cnc(C(=O)N2CCC3(CC2)C(=O)NCCN3CC(C)C)cn1,26.5%
4,CCn1nc(CC(C)C)cc1C(=O)NCc1c(C)cc(C)nc1OC,47.3%
5,COCCN1C(=O)CO[C@H]2CN(Cc3cccc(OC)c3F)C[C@@H]21,27.8%
6,N#Cc1ccsc1NC(=O)CCN1CCn2c(nnc2C2CC2)C1,-25.9%
7,Cc1cccc(CN2CC[C@H]3C[C@H](C)O[C@@H]3C2)n1,56.7%
8,COCCN1CCO[C@@H]2CN(C(=O)Cc3ccccc3)CC[C@@H]2C1,18.5%
9,CC(NC(=O)CCc1cccs1)c1nnc2n1CCCCC2 (stereo not drawn),-29.1%
10,CCN1CC2(CC1=O)CN(Cc1ccco1)CCN(C(=O)C(C)C)C2 (stereo not drawn),57.4%
11,O=C(NCC1CCCO1)c1nc2c(s1)CCCN2Cc1ccccc1 (stereo not drawn),-57.7%
12,Cc1ccc2c(CC(=O)N(C)CCN(C)C)c(C)[nH]c2c1C,50.75%
13,Cc1nc(N2CCCC2)nc2c1CCN(C(=O)CN(C)C)CC2,20.1%
14,CCNC(=O)[C@@H]1C[C@@H](NC(=O)c2ccc(C)s2)CN1Cc1ccccn1,18.9%
15,Cc1ccc(C(=O)Nc2ccc(OC3CCN(C)CC3)cc2)c(C)c1,47%
16,O=C(C1CCC1)N1C[C@@H](c2ccsc2)[C@@H]2CN(C3CCCCC3)CC[C@@H]21,32.3%
17,CC(O)CN1CCN(C(=O)c2cnn(-c3ccc(Cl)cc3)c2)CC1 (stereo not drawn),16.6%
18,COCC(C)N(C)C(=O)NC1CCN(S(C)(=O)=O)CC1 (stereo not drawn),36.2%
19,CCOC1COC2(CCN(S(=O)(=O)c3ccc(F)cc3)CC2)C1 (stereo not drawn),45.7%
20,CN1CCN(C2CCN(C(C(N)=O)c3ccccc3)CC2)C1=O (stereo not drawn),20.9%
21,CCCOc1ccc(CNC2CCCc3c2cnn3CC)cc1OC (stereo not drawn),52%
22,COc1ccc(-c2nc(C#N)c(N(C)C)o2)cc1OC,-34.9%

row,Structure (SMILES),INHIBITION
1,CC(Cn1cncn1)NCCN1CCc2ccccc2C1 (stereo not drawn),45.1%
2,Cn1cc(C(=O)N[C@@H]2CN(Cc3ccc(F)cc3)[C@@H]3CCCO[C@@H]32)cn1,-17.1%
3,CS(=O)(=O)NCC1CCCCN1C(=O)c1cccc(C(F)(F)F)c1 (stereo not drawn),30.6%
4,COCCCN1CCN([C@@H]2c3ccccc3C3(CCNCC3)[C@H]2O)CC1,58.1%
5,CC(Cn1cncc1-c1cnn(C2CCCCC2)c1)N1CCCCC1 (stereo not drawn),-1.9%
6,O=C(c1nc(=O)[nH][nH]1)N1CCCC(c2cc(C(F)(F)F)[nH]n2)C1 (stereo not drawn),29.1%
7,FC1(F)CCN(Cc2ccccn2)CC12CCN(c1ncccn1)C2 (stereo not drawn),47.5%
8,Cc1c(NC(C)C(C)C)cccc1C(=O)NCc1nccn1C (stereo not drawn),57.4%
9,CCn1ccnc1CNC1CC(=O)N(CCc2cccc(Cl)c2)C1 (stereo not drawn),-6.39%
10,Clc1cc(N2CCC(N3CCCC3)CC2)nc2[nH]ccc12,51.5%
11,CC(O)c1cccc(Nc2nc(NCCO)c3ccccc3n2)c1 (stereo not drawn),44.9%
12,CCOCC(O)CN1CCN(C(=O)C2CCC2)CC1 (stereo not drawn),-14.6%
13,CCc1noc(C(C)N(C)CC(=O)Nc2ccc(Cl)c(C(F)(F)F)c2)n1 (stereo not drawn),90.2%
14,CCCn1nnnc1CN(CC)CC1COc2ccccc2O1 (stereo not drawn),45.9%
15,Cc1cc(-c2ccccc2C(=O)O)nc(C2CCCCN2C)n1 (stereo not drawn),59%
16,COc1ccc(CN2CCCC3(CCN(c4ccsc4)C3=O)C2)cc1 (stereo not drawn),72.8%
17,CN(CC(F)(F)F)C(=O)Cn1cc(NC(=O)C(C)(C)C)cn1,-0.551%
18,CN(C)CC(=O)N1CCC2(CCN(Cc3cccc(F)c3)CC2)C1,9.97%
19,CN(C)c1ncc(I)c(C2CCCCN2C)n1 (stereo not drawn),-0.232%
20,CC(C)c1nccn1Cc1cc(C(=O)NCC(C)n2ccnc2)n[nH]1 (stereo not drawn),26%
21,COCC1COCCC12CCN(C(=O)COc1ccccc1C)CC2 (stereo not drawn),0.542%
22,CC(=O)NCC(=O)N1CCOC(c2cccc(N)n2)C1 (stereo not drawn),-24.4%

row,Structure (SMILES),INHIBITION
1,Cn1ccnc1CN(CCO)Cc1ccc(C(F)(F)F)cc1,29.8%
2,CC1CCc2n[nH]c(C(=O)NCCCc3ccccn3)c2C1 (stereo not drawn),-41.8%
3,Cc1noc(C)c1C(=O)NCc1ccnc(OCC(F)(F)F)c1,63.6%
4,O=C(NC1CC1)N1CC[C@H](OCC2CC2)[C@@H]1Cc1cccnc1,29%
5,Cc1nn(C)c(C)c1C1CCCN1Cc1nc2ccccc2n1C (stereo not drawn),-55.4%
6,CN(C)C(=O)N1C[C@H]2CCC[C@@]2(COc2ccccn2)C1,-9.67%
7,COCC1Cn2nnc(-c3cnn(C)c3)c2CN1Cc1ccsc1 (stereo not drawn),33.4%
8,CN(Cc1ccc(F)cc1)Cc1cc2c(cc1Br)OCCO2,44.8%
9,Cc1ccc(-c2n[nH]cc2CNCC2CCS(=O)(=O)C2)o1 (stereo not drawn),-29.4%
10,CCN(CC)C(=O)c1ccn(COc2ccc(F)cc2F)n1,-3.93%
11,COCCN1CCN(C(=O)C(c2cccc(F)c2)N(C)C)CC1 (stereo not drawn),41.5%
12,Cc1c(S(=O)(=O)NC2CC2)cc2c(C)cc(=O)n3c2c1CCC3,-17.1%
13,COc1ccc(C(C)NCc2cscn2)cc1Cn1cccn1 (stereo not drawn),41.4%
14,CCc1nnc(CN(CC)C(=O)C2CC(=O)N(C(C)(C)C)C2)o1 (stereo not drawn),35.8%
15,O=C(CCNS(=O)(=O)c1ccc(Cl)cc1)NCc1ccoc1,-11.6%
16,Cc1cc(C)n(CC2CCCN2Cc2nc(N)c3ccccc3n2)n1 (stereo not drawn),37.9%
17,Cc1noc(C(C)C)c1C(=O)NCCCN1CCCC1,66.2%
18,CNC(=O)Cc1ccc(-n2ccnc2-c2ccc(C(=O)O)s2)cc1,51.2%
19,CCc1ccccc1Nc1noc2c1CN(C(=O)CCOC)CC2,-5.71%
20,Cn1ccc2ccnc(CC3CN(C(=O)c4cscn4)C3)c21,3.91%
21,CCNc1cc2c(nn1)CCN(C(=O)CC1CCCCC1)C2,30.2%
22,O=C(c1coc(COc2cccc(F)c2)n1)N1CC[C@H](O)[C@@H](O)C1,6.8%

row,Structure (SMILES),INHIBITION
1,Cc1cccc(NC(=O)c2nn(C3CCS(=O)(=O)C3)c3c2CCCC3)n1 (stereo not drawn),30.8%
2,Nc1nc(C(=O)NCC2CCC3(CCNCC3)CO2)cs1 (stereo not drawn),55.6%
3,Cc1cc(C)n(-c2cncc(N3CCN(C(=O)CN(C)C)CC3)n2)n1,52.6%
4,CCc1ccc(C(=O)N2CCC(c3nncn3CC)CC2)cc1,-3.16%
5,O=C(N1CCCC1)N1CCC2(CC1)C(=O)N(CC1CC1)c1ccccc12,23.5%
6,Cc1cccc(C(=O)N2C[C@@H]3C(CC(=O)N4CCCC4)[C@@H]3C2)n1 (stereo partly drawn),-2.35%
7,c1ccc(-n2cc(CNC3CCc4ncnn4C3)nn2)cc1 (stereo not drawn),41.45%
8,CN(C1CCN(c2ccccn2)CC1)S(=O)(=O)c1cccs1,33%
9,Cc1cc(N)nc(C2(C)CCCN2C(=O)Cc2ccc(F)cc2)n1 (stereo not drawn),29.2%
10,O=C(NCCN1CCOCC1)c1ccn(-c2ccccc2F)n1,-8.91%
11,Cc1c[nH]c(CN2CCOC(c3ccc(F)cc3)C2)c(C)c1=O (stereo not drawn),-3.96%
12,COCc1nc2cc(NCc3ccncc3)ccc2o1,18.5%
13,Cc1nc(CN(C)C2CCN(CC(=O)N3CCOCC3)C2)no1 (stereo not drawn),17.3%
14,CCN(C)C[C@@H]1CN(C(=O)NC2CCCCC2)C[C@@H]1CO,24.5%
15,CCN(Cc1ccc2c(c1)OCO2)S(=O)(=O)N(C)C,-21.9%
16,Cn1nc(C(=O)NCc2cccnc2)c2c1CCS(=O)(=O)C2,73.9%
17,Cn1nc(CNC(=O)C2CCCCC2)cc1C1CC1,13.6%
18,CN(C)c1cc(C(=O)N2CCCC2c2cnn(C)c2)ccn1 (stereo not drawn),22.3%
19,CCN1CC2(CC1=O)CN(Cc1cnn(C)c1)CCN(C(C)=O)C2 (stereo not drawn),-2.53%
20,Cc1ccc2nc(-c3cnc(N)nc3)cc(C(=O)N(C)C)c2c1,13.5%
21,O=C(c1ccnnc1)N1CC[C@H]2[C@H]1CCN2S(=O)(=O)C1CC1,63.1%
22,COc1cc(N2C[C@@H]3COC[C@]3(COCc3cccc(C)n3)C2)ncn1,63.7%

row,Structure (SMILES),INHIBITION
1,COc1cccc(COCC(O)CN2CC(n3cccn3)C2)c1 (stereo not drawn),52%
2,CC(=O)Nc1ncc(S(=O)(=O)Nc2ccccc2)s1,40.8%
3,Cc1cc(C)c(CNC(=O)NC(C)c2ccc3c(c2)CCC3)c(=O)[nH]1 (stereo not drawn),48.2%
4,O=C1Nc2ccccc2CN(CC2CC2)C12CCNC2 (stereo not drawn),46.6%
5,c1cc(CN2CCCn3cnc(COCC4CC4)c3C2)co1,35.7%
6,Cc1ccc(-n2nnc(C(=O)O)c2C)c(C)c1,14.2%
7,O=C(Nc1ccccc1)N1CCC2(CC(=O)N(c3ccsc3)C2)C1 (stereo not drawn),-12.2%
8,Cc1ccccc1C1CCN(C(=O)CCNC(=O)C(C)(C)C)C1 (stereo not drawn),-66.4%
9,CC(=O)N1CCN(C(=O)c2ccc(Sc3ccccn3)cc2)CC1,14.4%
10,CCc1c(C)n(CC(=O)OC)c2nc3ccccc3n2c1=O,15%
11,O=S(=O)(CC1CCCO1)Nc1cc(Cl)ccc1-n1cccn1 (stereo not drawn),-15.5%
12,Cc1cc(C)n(CCC(=O)N2CCC(Nc3cccnn3)CC2)n1,-16.75%
13,COC(=O)N1CC[C@@]2(O)CCCC[C@H]2[C@@H]1c1ccc2c(c1)OCO2,42.3%
14,COc1ccc(Cl)cc1C(=O)N1C[C@H](C(C)C)[C@@H](N)C1,-0.55%
15,Cc1ccc(NC2CCN(C(=O)c3ccc(Cl)cc3F)CC2)nn1,37.9%
16,CC(C)C(=O)N1CCCC(c2cc(C(F)F)n3ncnc3n2)C1 (stereo not drawn),39.8%
17,Cc1nnc2ccc(N3CCN(Cc4nccn4C)CC3)nn12,43.4%
18,O=C(c1ccc2[nH]ccc2c1)N1Cc2nc(CN3CCCCC3)oc2C1,50.7%
19,Cc1nnc2ccc(OCCNS(C)(=O)=O)nn12,5.91%
20,NCC1CCC(c2c(C(N)=O)sc3ccccc23)CC1 (stereo not drawn),14.6%
